The list is not random: actives were taken first. Their share in the collection is about 4.2%.
Hsp70 activator: Hsp70 transcriptional activators, primary screen, cell-based, HeLa, Hsp70 promoter luciferase, luminescence, 10 µM. activation, % at 10 µM. HeLa Hsp70 promoter luciferase reporter; scaled: vehicle 0, proteasome-inhibitor control 100%. AID 1203, 2008. 200,000 tested, 0.04% active;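 active means activation above the mean across all tested compounds plus 3 SD, cutoff set per campaign, cut at about 5.5% in these data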;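 further: 100% = MG132 at 30 µM as the positive control and 0% = DMSO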
CHOP inh: inhibitors of CHOP promoter induction, primary screen, cell-based, unfolded protein response, luciferase reporter; inhibition, % at 10 µM; AID 2732, 2010; CHO-K1 CHOP-promoter luciferase, tunicamycin-induced, 15-18 h; 220,000 tested, 3.8% active;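 active means compounds that reduced the stress-induced luciferase reporter signal by more than about 70% of percent inhibition, limit read from the data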;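 further: 0% = tunicamycin plus vehicle and 100% = wells without tunicamycin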
S1P4 ag: S1P4 receptor agonists, primary screen, cell-based; Sphingosine 1-phosphate receptor 4 (Homo sapiens), O95977; S1P4-expressing cell line, agonist reporter assay; activation, % at 4.98 µM; 220,000 tested, 0.35% active; in the data active means activation above about 11%;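 further: 0% = DMSO vehicle and 100% = reference agonist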
Target sequence (O95977 whole entry, looked up): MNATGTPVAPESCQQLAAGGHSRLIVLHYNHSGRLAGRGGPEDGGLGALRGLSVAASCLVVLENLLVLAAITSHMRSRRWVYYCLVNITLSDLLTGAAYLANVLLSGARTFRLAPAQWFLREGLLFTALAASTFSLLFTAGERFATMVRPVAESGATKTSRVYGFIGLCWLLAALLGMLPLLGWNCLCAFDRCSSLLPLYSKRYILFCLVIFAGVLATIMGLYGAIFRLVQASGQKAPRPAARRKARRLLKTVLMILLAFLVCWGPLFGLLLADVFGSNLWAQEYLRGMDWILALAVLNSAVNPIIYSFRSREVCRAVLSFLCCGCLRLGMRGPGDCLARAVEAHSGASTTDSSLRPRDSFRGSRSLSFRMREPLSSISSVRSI
S1P4 antag: S1P4 receptor antagonists, primary screen, cell-based. 220,000 tested, 0.26% active. S1P4-expressing cells, antagonist mode, reporter read-out. inhibition, % at 4.98 µM; in the data active means inhibition above about 29%;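 further: 0% = wells stimulated with agonist and 100% = vehicle wells without agonist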
Active calls of the source: *; nt = no result shown; ! = a repeat was not active.

SMILES	Hsp70 activator	CHOP inh	S1P4 ag	S1P4 antag
OC(CNCc1ccc(F)cc1)(c1ccc(F)cc1)c1ccc(F)cc1	-0.1	72.0*	0.5	3.2
Cc1[nH]c2ccccc2c1/C=N/Nc1ccc([N+](=O)[O-])cc1	-0.1	13.8	-2.5	-9.1
CCOc1nc(CC(C)C)c2c(c1C#N)CC(C)(C)OC2	nt	74.3*	-1.3	0.5
CCOC(=O)c1c(CSC(=N)N)n(-c2ccc(Br)cc2)c2cc(Br)c(OC(C)=O)cc12	0.4	109.8*	-0.5	23.0
CNc1c(N)c(=O)oc2ccccc12	-0.2	-5.4	2.0	-7.4
O=C(CS(=O)(=O)c1cccc(C(F)(F)F)c1)Nc1ccccc1Cl	-0.2	42.8	-3.0	-18.6
Cc1ccc(N=C2NC(=O)/C(=C/c3cn(C)c4ccccc34)S2)cc1C	0.0	75.5*	0.1	4.0
CC(=O)c1ccc(-n2nnnc2SCC(=O)Nc2sc(C)c(C)c2C#N)cc1	-0.5	80.7*	-0.5	-16.4
CCC1CCCCN1c1nc2c(C=O)c(C)nn2c2ccccc12 (stereo unspecified)	-0.3	88.8*	-0.6	-8.7
Cc1ccc(/C=C2/NC(=O)N(Cc3ccc(Br)cc3)C2=O)o1	-0.1	104.7*	0.6	0.4
O=C(COC(=O)c1ccccc1Nc1cccc(C(F)(F)F)c1)NCc1ccco1	0.7	78.6*	-2.2	2.7
CC(=O)c1c(C)[nH]c(C(=O)N2CCN(c3ccc(F)cc3)CC2)c1C	-0.2	83.9*	-0.1	5.4
CCOCCSc1nc2c(c(=O)[nH]c(=O)n2C)n1CCCc1ccccc1	-0.5	-6.6	-1.5	-15.1
CCOc1cc(/C=N/OC(C)=O)ccc1OCc1ccccc1	-0.3	3.2	-1.4	3.4
O=C1CCCCC1C(Nc1ccc(Cl)cc1)c1ccccc1 (stereo unspecified)	0.1	93.6*	-4.2	-8.6
CCc1ccc(N2C(=O)c3sc4nnc(-c5ccccc5)c(=O)n4c3C2=O)cc1	0.1	70.9*	2.2	0.3
NC(=O)CC(NC(=O)Cc1ccc(Br)cc1)c1ccc(NC2CCCC2)c([N+](=O)[O-])c1 (stereo unspecified)	nt	83.8*	nt	nt
COc1cc(/C=C2\S/C(=N/S(=O)(=O)Cc3ccccc3)NC2=O)c([N+](=O)[O-])cc1OC	nt	9.6	-1.0	-3.3
Cc1ccc(-n2nnnc2SC(C)C(N)=O)c(C)c1 (stereo unspecified)	-0.2	38.4	0.3	0.7
CCN(CC)C(=S)NC(=O)Cc1ccccc1	-0.3	-7.5	-1.0	-3.7
NC(=O)c1c(N)sc(=S)n1-c1ccccc1	0.2	31.8	-1.2	7.2
CCOC(=O)c1ccc(Nc2nc(=O)c3cccnc3s2)cc1	0.3	19.1	2.3	-9.1
OC(COc1cccc2ccccc12)CN1CCN(c2ccccc2Cl)CC1 (stereo unspecified)	nt	76.4*	-0.9	7.7
COC(=O)c1ccc2c(=O)n(Cc3ccc(C(=O)NC4CCCC4)cc3)c(=S)[nH]c2c1	0.5	85.4*	1.0	0.1
C=CCOc1ccc(/C=C/C(C)=N\O)cc1	0.0	11.3	-0.3	-21.7
SMILES	Hsp70 activator	CHOP inh	S1P4 ag	S1P4 antag
Cc1nc(Nc2nc(CSc3ccc(Cl)cc3)cc(=O)[nH]2)nc2ccccc12	-0.6	47.8	3.9	-18.3
CC(C)c1ccc(/C=N/NC(=O)CN(c2cccc(Cl)c2Cl)S(C)(=O)=O)cc1	-0.2	85.9*	-0.1	-8.3
CCOc1ccc(-c2nc(CSCC(=O)N3CCN(c4cccc(OC)c4)CC3)c(C)o2)cc1	-0.4	74.2*	0.9	-35.0
O=C(c1cnn2c(C(F)(F)F)cc(-c3cccs3)nc12)N1CCN(Cc2ccccc2)CC1	-0.6	70.2*	1.3	-8.7
COc1ccc(C2CC(c3ccccc3)=NN2c2ccc(S(N)(=O)=O)cc2)cc1OC (stereo unspecified)	0.7	12.6	6.9	-12.1
CCCn1c(SCC(=O)Nc2cccc(C)n2)nc2c1c(=O)n(C)c(=O)n2C	-0.2	11.9	2.0	-11.9
CCOC(=O)CCCNC(=O)c1cncc(Br)c1	0.0	4.2	0.6	4.7
O=P(OC1CCCCC1)(OC1CCCCC1)C(O)c1c(Cl)cccc1Cl (stereo unspecified)	-0.2	84.0*	-1.2	-5.3
Cc1cc2ncn(C(=O)c3c(-c4c(Cl)cccc4Cl)noc3C)c2cc1C	-0.3	74.2*	0.1	-2.8
Cc1ccc(Cl)cc1NC(=O)COC(=O)C12CC3CC(CC(C3)C1)C2	-0.2	78.9*!	-1.0	3.5
